In all, about 35,000 sequences were measured (“fluorescence intensity (a.u.)”: median about 10,000, highest 2% from about 52,000 on). The list comes from a sample in which the highest values are over-represented; it also holds similar and randomly drawn sequences.
target: T1, OsWOX13 (Oryza sativa, UniProt Q5QMM3 1-267); experiment: protein-binding microarray (RPBM); PBS, 2% BSA, 51.3 ng/ul salmon testes DNA, 50 uM zinc acetate, 200 nM TF, 25 C, 1 h; high values mean tight binding; details: protein: recombinant; tags: N-terminal polyhistidine and DsRed monomer fusion (pET32a); label: CyDye5-dUTP incorporated in the synthesized complementary strand; 3' TTTTT single-stranded linker to array surface; dsDNA, one strand shown
T1 sequence: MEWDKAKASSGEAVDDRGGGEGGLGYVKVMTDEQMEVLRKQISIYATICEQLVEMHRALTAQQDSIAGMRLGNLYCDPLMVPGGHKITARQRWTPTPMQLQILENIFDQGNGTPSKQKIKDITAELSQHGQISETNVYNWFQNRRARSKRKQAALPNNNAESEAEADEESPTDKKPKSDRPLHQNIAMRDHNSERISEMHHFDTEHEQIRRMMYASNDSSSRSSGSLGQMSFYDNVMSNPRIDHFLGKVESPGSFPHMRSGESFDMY
How it was run: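 Ni–NTA purification followed expression in E. coli BL21-CodonPlus of transcription factors fused N-terminally to a polyhistidine tag and DsRed. At 200 nM in PBS with 2% BSA, salmon testes DNA and 50 µM zinc acetate, the protein was incubated for 1 h at 25 °C with a custom Agilent array that had been primer-extended with Cy5-dUTP and blocked with 2% BSA. After washing, the array was read on an Axon 4000B scanner. The binding signal is per-feature fluorescence intensity in arbitrary units.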

Sequence	binding signal
AATAAGGGACTTAATTAGTCTAGGTTAAACTGGATGTTGCCGGAGTCACCTAGTGCAG	4640 fluorescence intensity (a.u.)
ACTGATTGATTTGGAAGGAGAGAAATACTATGTTGGGTTTCGGAGTCACCTAGTGCAG	63700 fluorescence intensity (a.u.)
GTGATGAGTGATGACCCGGAGAATGAGAGAGGCGACTGTGCGGAGTCACCTAGTGCAG	3800 fluorescence intensity (a.u.)
ACATGATAGACTAATGAGTAGATTGTTGTCCTAATTAGCTCGGAGTCACCTAGTGCAG	54100 fluorescence intensity (a.u.)
TTTGTTATAATTGATATTTAATTAATCATATGGTAATTACCGGAGTCACCTAGTGCAG	27800 fluorescence intensity (a.u.)
TCGTATTTATGGCTAATTATTATTTCAGTGGTAGACGATTCGGAGTCACCTAGTGCAG	6670 fluorescence intensity (a.u.)
ACTTGTAGTAATTTAATTTGAAATTCTGTTCTTGCCTCTGCGGAGTCACCTAGTGCAG	6760 fluorescence intensity (a.u.)
TTCGTGCCTTTTGTTTGATAATTTCTTCATGCTATCTTTTCGGAGTCACCTAGTGCAG	3660 fluorescence intensity (a.u.)
ATGGCTGGGTTGATTGATATGGAGTACAAACTAAGTGTAGCGGAGTCACCTAGTGCAG	25000 fluorescence intensity (a.u.)
GTTCGTTCGTTCGTTGATTGATTGTGTTGAATTAATTGAGCGGAGTCACCTAGTGCAG	27600 fluorescence intensity (a.u.)
TATTCAATCATCCAAGGTTTGCATATCATTGACCGGCGTGCGGAGTCACCTAGTGCAG	14400 fluorescence intensity (a.u.)
TCGATCACAAATTAATATTGTTTGCATACATACTCATATGCGGAGTCACCTAGTGCAG	6200 fluorescence intensity (a.u.)
ACATATATAAGTTGATTGATTTGTTATTATAGACGACGAGCGGAGTCACCTAGTGCAG	55400 fluorescence intensity (a.u.)
CAATTGTGAAATAATTAATTAAATTATCATTAAGCCCCAACGGAGTCACCTAGTGCAG	30300 fluorescence intensity (a.u.)
GATAGATAGATAGATAGATAGATAGATTTGTTGGCTGTGTCGGAGTCACCTAGTGCAG	63500 fluorescence intensity (a.u.)
ATGAAAGATTGATATGTTGACATGTTCACAGATGAACTTACGGAGTCACCTAGTGCAG	17200 fluorescence intensity (a.u.)
GAGTAATTACTAATTAGCTGGTACACTCAATCCAGTACGGCGGAGTCACCTAGTGCAG	59000 fluorescence intensity (a.u.)
CATTTGACTGAACAAGAACAGTAGGATCAATCTTTGTGCACGGAGTCACCTAGTGCAG	16900 fluorescence intensity (a.u.)
GAAATTATTGCTGAAATTTTGTCCTTCATAGTGTGCTGTTCGGAGTCACCTAGTGCAG	12200 fluorescence intensity (a.u.)
GGTTGATTGTGAAGTTAATTATTTAACATCTCAATTATAACGGAGTCACCTAGTGCAG	32800 fluorescence intensity (a.u.)
TAGAATTACTTACTAAATTGCTTGTTATATTGAAGATATTCGGAGTCACCTAGTGCAG	5790 fluorescence intensity (a.u.)
TGCTAACTTGAGATGAATGTCGAACTCCTAATTGCAGCTCCGGAGTCACCTAGTGCAG	3470 fluorescence intensity (a.u.)
TTATGTAATTATAATTTATTTTATTGTGACTTGATTTATCCGGAGTCACCTAGTGCAG	34000 fluorescence intensity (a.u.)
ACACATAATGTAATCTATTTTGATATAACCAAAAGCTGTTCGGAGTCACCTAGTGCAG	7540 fluorescence intensity (a.u.)
TTGAATTTAAATTTAAACGTATAGTGCCTTCCCTTTTACGCGGAGTCACCTAGTGCAG	22900 fluorescence intensity (a.u.)
ACTAATGATGGATTAATTAGGCTTAATATATTCATCTCGCCGGAGTCACCTAGTGCAG	58100 fluorescence intensity (a.u.)
GTTTGTTTAGATTGGTACCATTTAAAATCATATTATTTTGCGGAGTCACCTAGTGCAG	20600 fluorescence intensity (a.u.)
CCTAATTGACAAATGATTTCACCACGTCCCTTTCCATTTTCGGAGTCACCTAGTGCAG	34200 fluorescence intensity (a.u.)

Sequence	binding signal
AATTAATCATGCGTTAATGGACCGTTCCGTTTTCCGTGTTCGGAGTCACCTAGTGCAG	20900 fluorescence intensity (a.u.)
CTGATGATTCACCCATGATCGATTGCTCGATCCGTTTAAGCGGAGTCACCTAGTGCAG	3710 fluorescence intensity (a.u.)
GGCGTATTTCCCAATCATTGTGCGGTCCAAAACCATCGCCCGGAGTCACCTAGTGCAG	10000 fluorescence intensity (a.u.)
GCAATAATTAATAAGGCTCTAGGATAATTCAAATGGTTTTCGGAGTCACCTAGTGCAG	9520 fluorescence intensity (a.u.)
TAAATTAATTAATTAGGTATAAATGTAATTAAGCACATCGCGGAGTCACCTAGTGCAG	55000 fluorescence intensity (a.u.)
TATAATTACATTGTAACTGTATTGTAAATACATTTTAATTCGGAGTCACCTAGTGCAG	5830 fluorescence intensity (a.u.)
TAATTGATTAATTAATAATACTCCAGCTGCAGCAACGGCACGGAGTCACCTAGTGCAG	47300 fluorescence intensity (a.u.)
TTGACCAATCAATTACTCACTGGTACGGAAAACACTATAGCGGAGTCACCTAGTGCAG	23300 fluorescence intensity (a.u.)
ATCACACCCTAAATTGACTGTATTTGTGCTGAATTTTACACGGAGTCACCTAGTGCAG	12300 fluorescence intensity (a.u.)
AGAAATTGATTATGGATGAGTGCCCTTCTGCCTATTATGTCGGAGTCACCTAGTGCAG	55900 fluorescence intensity (a.u.)
AATGACTGATTAATTAGGCTTAATAAATTCATCTCGCAGTCGGAGTCACCTAGTGCAG	59600 fluorescence intensity (a.u.)
GCTCGATTGGATAATTCTTCTGCATAACTAGCCAGTGGAGCGGAGTCACCTAGTGCAG	26800 fluorescence intensity (a.u.)
ATTAATCGCTAATTAGGATAATTAATCACTAATTAGTATTCGGAGTCACCTAGTGCAG	43700 fluorescence intensity (a.u.)
GACTAACACCCTAGACTGATTAATCAAAGCATTGTGCATGCGGAGTCACCTAGTGCAG	16800 fluorescence intensity (a.u.)
GTTAAACTAATTTGAATTTGTTAGTACAGTTTGCATTTCACGGAGTCACCTAGTGCAG	25500 fluorescence intensity (a.u.)
GTTAGGGTTTTCTTTTGATTGTCAGGGTTTTCTTTTGATTCGGAGTCACCTAGTGCAG	3960 fluorescence intensity (a.u.)
TGGGTGATTGATTAGTACTACTGCTGCATCTGCACTGCATCGGAGTCACCTAGTGCAG	38400 fluorescence intensity (a.u.)
CAAAACTGTCATTTTGTATGATTTCTCTCTCATCAATTGGCGGAGTCACCTAGTGCAG	17500 fluorescence intensity (a.u.)
ACTAATTACACAGAATGCATGTAAATTACGAGACGAATCTCGGAGTCACCTAGTGCAG	31200 fluorescence intensity (a.u.)
ATATAATAATAGATAGATAGATAGATAGATAGATAGATAGCGGAGTCACCTAGTGCAG	49300 fluorescence intensity (a.u.)
TCATCGTGGTATTAATTATTTAATAATTATAAATATATTTCGGAGTCACCTAGTGCAG	10200 fluorescence intensity (a.u.)
TTTTAAATTTCATTATATAATGATTAATTTGGGAATGAGGCGGAGTCACCTAGTGCAG	30800 fluorescence intensity (a.u.)
GTATGATTGGTTATGTAAAGTTTGTTTCTTGTTCTAGAGGCGGAGTCACCTAGTGCAG	58400 fluorescence intensity (a.u.)
TTAATTAATTGATCACTTCCAAATCATGTAGCAGTACTGTCGGAGTCACCTAGTGCAG	65400 fluorescence intensity (a.u.)
GAATAACAGACATATCATATTTGTTGCCTCCTGGTGGCTACGGAGTCACCTAGTGCAG	7840 fluorescence intensity (a.u.)
TATAATTGATGTACATCGATGATTAATTCTCTAACAGATCCGGAGTCACCTAGTGCAG	62300 fluorescence intensity (a.u.)
TGGAAGAAATTGATGTAATGCTCTGGCCTTTTCATGGATACGGAGTCACCTAGTGCAG	8100 fluorescence intensity (a.u.)
